DT40 TDP1 no CPT: qHTS for Inhibitors of human tyrosyl-DNA phosphodiesterase 1 (TDP1): qHTS in cells in absence of CPT | 420,000 compounds, 15% hits | Potency, µM (series often up to 46.2 µM), for inactives: at the highest dose activity change, negative = growth inhibition, hits mostly inhibitors | AID 686978, 2013 | DT40 Tdp1-/- hTDP1 cells, no CPT, ATP luminescence, 48 h; further: nearly all actives have a fitted effect of over 55% in size
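A cellular qHTS used chicken DT40 cells lacking endogenous Tdp1 but carrying stably transfected human TDP1. Compounds were applied without camptothecin, and cell growth kinetics were judged by ATP-dependent luminescence after ≥48 hr.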
KB-V1 cytotox: KB-V1 MDR subline cytotoxicity | KB-V1 MDR cells viability, CellTiter-Glo, 72 h | Potency, µM (top dose mostly 46.1 µM), usual class: cytotoxic | 400,000 compounds, 3.4% hits; further: nearly all actives have a fitted effect of over 60% in size
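Compound-treated KB-V1 multidrug-resistant cells, 72 h, 37 degrees C; viability by CellTiter-Glo. Fitted qHTS curves give the values.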
DT40 TDP1 CPT: growth inhibition of DT40 Tdp1-/-;hTDP1 cells with camptothecin (screen for TDP1 inhibitors) | chicken DT40 Tdp1-/-;hTDP1 cells + 20 nM CPT, ATP luminescence, 48 h | Potency, µM (top dose mostly 46.2 µM), for the others: at the top dose activity change, negative = growth inhibition, actives largely listed as inhibitors | 420,000 compounds, 12% hits | AID 686979; further: nearly all actives have a fitted effect of over 55% in size
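Chicken DT40 Tdp1-/- cells stably complemented with human TDP1 were seeded at 400 cells/well in medium containing 20 nM camptothecin, exposed to pin-transferred compounds, and grown at 37 °C for at least 48 hr. Viability was read as ATP luminescence.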
KB-3-1 cytotox: KB-3-1 parental cell cytotoxicity; KB-3-1 viability, CellTiter-Glo ATP luminescence, 72 h; Potency, µM (top dose mostly 46.1 µM), actives largely listed as cytotoxic; 400,000 compounds, 1.4% hits; further: nearly all actives have a fitted effect of over 60% in size
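Parental KB-3-1 viability, qHTS format: 72 h compound exposure, 37 °C; CellTiter-Glo; media-only wells and DMSO plates as controls; concentration-effect fits on corrected data.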
HT1080 IDH1KD tx: kills HT-1080 cells with IDH1 knockdown; HT-1080 IDH1 knockdown viability, ATP luminescence, 48 h; 360,000 compounds, 2% hits; Potency, µM (titrated, usually from 46.1 µM), for inactives: at the top dose activity, negative = toxicity, most hits filed as cytotoxic;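 further: 0% = DMSO wells and -100% = cell-free medium wells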
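In this qHTS, HT-1080 cells depleted of IDH1 are exposed for 48 h at 37 °C to compound titrations. Toxicity is scored from CellTiter-Glo luminescence, with DMSO as full viability and medium alone as none.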
HT1080NT lethal: kills 2HG-producing HT-1080-NT fibrosarcoma cells; AID 686970; 360,000 compounds, 1.6% hits; HT-1080-NT fibrosarcoma viability, CellTiter-Glo ATP luminescence, 48 h; Potency, µM (doses to about 46.1 µM), inactives show top-dose activity, negative = less viability, most hits filed as cytotoxic;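 further: NT is the 2HG producing partner of a matched IDH1 knockdown line; 0% = DMSO-treated cells and -100% = media-only wells without cells; nearly all actives have a fitted effect of over 55% in size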
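Viability by CellTiter-Glo luminescence after 48 h compound exposure at 37C of HT-1080-NT cells (750/well, RPMI, 5% FBS). % activity scaled between DMSO wells and medium-only wells, then curve-fitted and categorized by curve class.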
Numbers without * were called inactive; i = inactive; ? = inconclusive; nt = no result shown; [ ] = another dose, or the depositor's remark. Only some compounds are listed: those with a hit (about 19% of all), similar ones and a draw of the others. The call rests on the fitted dose curve; in most records, active means well fitted curve in the direction sought with a large enough effect; inconclusive means small, poorly fitted or top-dose-only effect, or another doubt; inactive means no such curve, though single readings can be large; an effect the other way counts as inactive or inconclusive. Unless noted, on the % scale 0 is the no-effect control and ±100 the full control effect; potency means the concentration at half of the fitted maximal effect.

SMILES	DT40 TDP1 no CPT	KB-V1 cytotox	DT40 TDP1 CPT	KB-3-1 cytotox	HT1080 IDH1KD tx	HT1080NT lethal
COC(=O)c1ccc(Cn2nnc3c(=O)[nH]c(C4CCN(S(=O)(=O)c5cc(C)ccc5C)CC4)nc32)cc1	?	i	23µM*	i	19%	3%
Cc1ccc(Cn2c(SCC(=O)NCC3CCCO3)nc3c2c(=O)n(C)c(=O)n3C)cc1 (centres undefined)	-11%	?	6%	i	5%	13%
CCCC(O)(CCN1CCOCC1)c1ccc(Cl)cc1 (centres undefined)	-12%	i	-28%	i	3%	10%
CCOC(=O)C1=C(CSc2nc(-c3ccccc3)ccc2C#N)OC(N)=C(C#N)C1c1cccnc1 (centres undefined)	4.6µM*	i	2.9µM*	i	-4%	-10%
Cc1noc(C)c1C(=O)Nc1sc2c(c1C(N)=O)CCCCC2	-19%	21µM*	-30%	i	-4%	-19%
COC(=O)c1ccc(C2c3c(oc4ccccc4c3=O)C(=O)N2CCCN2CCOCC2)cc1 (centres undefined)	?	i	21µM*	i	4%	-2%
Cc1ccc(NC(=O)C2CC(=O)N(c3ccc(OC(C)C)cc3)C2)cc1 (centres undefined)	-17%	nt	?	nt	nt	nt
O=[N+]([O-])c1cccc(-c2c(-c3ccccc3)ncc3cc(F)ccc23)c1	21µM*	i	8.2µM*	?	-13%	0%
COc1ccc(C2CC(c3ccccc3O)=NN2C(=O)c2ccccc2)cc1OC (centres undefined)	-27%	i	?	i	-5%	-12%
CCOC(=O)c1ccc2c(c1)nc(SCC(=O)N1CCOCC1)n2CC	-20%	i	12%	i	6%	13%
COc1ccc(NC(=O)CSc2nc(-c3ccccc3)c3ccccc3n2)cc1	?	nt	-13%	nt	nt	nt
COc1cc(/C=C/C(=O)c2cccs2)cc(OC)c1OC	1.5µM*	nt	3.8µM*	nt	nt	nt
CCN1C(=O)c2ccccc2S(=O)(=O)c2ccc(C(=O)NCCOC)cc21	-12%	i	-2%	i	16%	14%
CCN(c1ccccc1C)S(=O)(=O)c1nnc(NC(=O)c2ccccc2C)s1	18µM*	nt	?	nt	nt	nt
CCCNC(=O)c1cc2c(c(-c3cccc(-c4ccc(F)cc4)c3)n1)[C@H](CCO)N(S(=O)C(C)(C)C)C2 (some centres undefined)	23µM*	?	?	?	?	?
C=CC(COCc1ccccc1)N(C(=O)OC(C)(C)C)S(=O)(=O)c1ccccc1Br (centres undefined)	16µM*	?	?	i	-10%	-18%
Cc1ccc(-n2nnnc2SCc2nc3sc(C)c(C)c3c(=O)[nH]2)cc1	?	18µM*	?	i	0%	10%
COc1ccc(C2CCCN2C(=S)Nc2cccc(C)c2C)cc1OC (centres undefined)	?	i	2%	i	-1%	16%
COC(=O)/C(=C\c1ccc(O)cc1)c1nc2ccccc2[nH]1	?	i	?	i	0%	9%
CS(=O)(=O)N(CC(=O)NCc1ccco1)c1ccc(OCc2ccccc2)cc1	-5%	i	-5%	i	-17%	-1%
O=C(COc1ccc(Cl)cc1)OCc1ccc(Cl)cc1	-4%	i	1%	i	10%	1%
CC1(C(=O)Nc2ccc(F)cc2F)CCN1C(=O)Cc1ccccc1 (centres undefined)	-3%	i	-13%	i	4%	20%
Cc1ccccc1CN1CCN(CC(=O)NCCCN2CCN(c3ccc(F)cc3)CC2)C1=O	13µM*	?	16µM*	?	-21%	-13%
Oc1ccc(NC(=S)N=Nc2c(O)[nH]c3ccccc23)cc1	?	i	?	i	-18%	-7%
COc1c(Cl)ccc(Cl)c1C(=O)O	-12%	nt	-1%	nt	nt	nt
SMILES	DT40 TDP1 no CPT	KB-V1 cytotox	DT40 TDP1 CPT	KB-3-1 cytotox	HT1080 IDH1KD tx	HT1080NT lethal
Cc1ccc2cc(CN(CCN3CCOCC3)C(=O)NCc3ccccc3)c(=O)[nH]c2c1C	?	i	?	i	-14%	-4%
COc1ccc(-n2c(=O)c3c4c(sc3n(Cc3cc(C)ccc3C)c2=O)CN(C(C)=O)CC4)c(OC)c1	23µM*	i	?	i	nt	nt
COc1ccc(NC(=O)C2CCCN(c3c4c(nc5ncnn35)CCC4)C2)cc1 (centres undefined)	23µM*	i	15µM*	i	-22%	5%[9.24 µM]
CC(=O)Nc1ccc(-c2csc(NNC(=O)c3ccc(C)cc3)n2)cc1	10µM*	i	13µM*	i	13%	5%
Cc1ccccc1CN1C(=O)c2ccccc2S(=O)c2ccc(C(=O)NCc3ccc4c(c3)OCO4)cc21 (centres undefined)	0%	i	6%	i	nt	nt
COc1ccccc1CN(Cc1nc2ccccc2c(=O)[nH]1)C(=O)Nc1cccc(C)c1	3.7µM*	?	3.3µM*	i	3.5µM*	7.1µM*
Cc1cc(C)c(S(=O)(=O)N2CCC(N3CCN(Cc4ccccc4)C(=O)C3=O)CC2)c(C)c1	-17%	?	-18%	i	nt	nt
CCN1C(=O)N[C@@H](c2cccc(C(F)(F)F)c2)C(C(=O)OC)=C1C	?	i	16µM*	i	0%	5%
CCCCn1nnnc1C(c1cc2ccccc2o1)N(C)Cc1ccccc1 (centres undefined)	23µM*	?	?	i	-15%	-19%
CCCOC(=O)c1ccc(NC(=O)c2cccc(S(=O)(=O)N3CCN(C(C)=O)CC3)c2)cc1	16µM*	i	?	i	-28%	?
C=CCC1C=CCC(CC=C)N1C(=O)c1ccccc1[N+](=O)[O-] (centres undefined)	?	i	13µM*	i	-8%	0%

Bioassay records as filed in PubChem BioAssay.
